Consider 33 compounds from PubChem BioAssay (NCATS).

Results filed as inconclusive are left out. A number with no mark means an inactive call. Active and inactive are the calls of the source. The call rests on the fitted dose curve.
On the % scale 0 is the no-effect control and ±100 the full control effect; potency means the concentration at half of the fitted maximal effect.

Sequence of Atrial natriuretic peptide receptor 2 (Homo sapiens) (P20594 whole entry, looked up): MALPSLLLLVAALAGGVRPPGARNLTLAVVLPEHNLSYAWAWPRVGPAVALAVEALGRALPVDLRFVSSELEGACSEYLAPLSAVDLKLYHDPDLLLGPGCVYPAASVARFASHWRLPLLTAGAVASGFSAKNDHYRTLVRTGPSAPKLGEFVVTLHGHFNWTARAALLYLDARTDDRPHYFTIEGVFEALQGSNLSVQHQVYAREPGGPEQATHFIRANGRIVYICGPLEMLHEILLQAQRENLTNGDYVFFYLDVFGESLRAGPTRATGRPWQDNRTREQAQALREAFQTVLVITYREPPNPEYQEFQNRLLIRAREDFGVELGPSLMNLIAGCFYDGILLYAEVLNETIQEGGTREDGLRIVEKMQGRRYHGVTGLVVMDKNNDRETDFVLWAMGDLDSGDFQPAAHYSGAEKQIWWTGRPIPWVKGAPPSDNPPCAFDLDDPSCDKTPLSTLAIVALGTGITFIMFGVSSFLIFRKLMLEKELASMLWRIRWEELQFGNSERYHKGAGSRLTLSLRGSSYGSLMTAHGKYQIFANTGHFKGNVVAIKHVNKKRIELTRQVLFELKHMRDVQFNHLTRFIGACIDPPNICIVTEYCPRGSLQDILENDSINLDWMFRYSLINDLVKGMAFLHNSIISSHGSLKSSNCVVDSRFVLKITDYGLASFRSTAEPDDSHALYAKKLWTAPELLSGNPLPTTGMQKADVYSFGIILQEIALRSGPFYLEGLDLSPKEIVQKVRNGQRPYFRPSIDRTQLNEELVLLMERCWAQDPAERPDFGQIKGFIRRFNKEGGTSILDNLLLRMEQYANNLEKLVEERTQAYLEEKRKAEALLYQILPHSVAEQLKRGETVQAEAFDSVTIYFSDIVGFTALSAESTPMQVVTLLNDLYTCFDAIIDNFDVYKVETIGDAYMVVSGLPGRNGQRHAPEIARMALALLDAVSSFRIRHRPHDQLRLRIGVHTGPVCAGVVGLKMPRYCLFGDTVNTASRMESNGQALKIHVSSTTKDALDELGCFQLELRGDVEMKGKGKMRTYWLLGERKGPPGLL

The assay addresses Atrial natriuretic peptide receptor 2 (Homo sapiens) (UniProt P20594). Nature of the assay: Natriuretic polypeptide receptor (hNpr2) antagonism - Pilot subtype selectivity assay (AID 1347050). The conditions noted are these: NPR2-expressing cells, cGMP antagonist-mode read-out; series mostly up to 38.3 µM; activity change, negative = inhibition: at the top concentration. How it is done: F. Fan, B. F. Binkowski, B. L. Butler, P. F. Stecha, M. K. Lewis, K. V. Wood, Novel genetically encoded biosensors using firefly luciferase. ACS Chem Biol 3, 346-351 (2008).
PROTOCOL TABLE (as described by Inglese J, Shamu CE and Guy RK. 2007)
SEQUENCE No. (e.g., 1, 2, 3, etc.); […] (e.g., Cells, Incubation, Reagent, etc.); VALUE and DESCRIPTION.
1. Cells. Seed 1500 HEK293 cGMP-sensor cells expressing hNpr2 per well in 4uL into Greiner 1536-well white/solid bottom high base, TC plates.
2. Incubation. Incubate plated cells at 37C in 5% CO2, 95% RH overnight.
3. Reagent. Add 1uL per well GloSensor reagent from Promega (2% final concentration) or CO2 independent media vehicle control to respective columns of Greiner 1536-well plates.
4. Incubation. Incubate plated cells at ambient temperature for 2 h., protect from light.
5. Compounds. Library compounds and DMSO vehicle control added at 23nL per well, transferred by Pin Tool.
6. Incubation. Incubate plated cells for 30 min. at ambient temperature, protect from light.
7. Detector. GloSensor baseline pre-read luminescence measured using CCD-based camera (Viewlux).
8. Compound. Add 1uL of hNppC peptide to 1 nM final concentration to stimulate hNpr2 or CO2 independent media as vehicle control.
9. Incubation. Incubate treated cells at ambient temperature for 20 min., protect from light.
10. Detector. GloSensor post-hNppC luminescence measured using CCD-based camera (Viewlux).
NOTES (numbers refer to Sequence numbers above)
1. HEK293 cells expressing hNpr2 and GIP/pGS-40F were grown to 85-95% confluence (48-72 h) in T175 culture flasks (CO2 independent media supplemented with 10% FBS, 1% Pen/Strep antibiotics, and 1 ug/mL puromycin). Trypsinize and harvest cells from T175 culture flasks and filter through 40 um cell strainer. Cells counted with Invitrogen Countess (30,000,000 - 50,000,000 cells/flask). Cells diluted to a final concentration of 375 cells/uL in CO2 independent media and a Millipore multidrop used to dispense 1500 cells per well (4uL/well) into 9 x1536-well Greiner White/Solid bottom, high base tissue-culture treated (TC) plates and one Aurora 1536-well Black/Clear bottom, low base, TC plate (for visual inspection of cell health throughout the duration of the assay).
2. Cells incubated for 24 h. at 37C in 95% RH incubator with metal lid having gas-exchange holes.
3. Prepare GloSensor Reagent (Promega): Reconstitute GloSensor luciferase substrate by adding 8.2mL Hepes buffer to 250mg substrate, mix well, protect from light and stored at -80C. Prepare a fresh 12% GloSensor solution in CO2 independent supplemented plating media (see above). Mix well and store at ambient temperature, protected from light. 1uL 12% GloSensor Luciferase Reagent added (2% final concentration) to respective columns of 9 x 1536-well Greiner plate with BioRaptr, 1uL CO2 independent plating media added to respective columns as vehicle control with BioRaptr.
4. Cells incubated for 2 h. at ambient temperature, protected from light with metal lid having gas-exchange holes.
5. 23nL of LOPAC1280 library compounds (7 plates) or DMSO vehicle control transferred to 9 Greiner white/solid bottom high base, TC plates in 7 interplate 1:5 titrations (see Yasgar, A. et al. 2008) with Pintool. Two of the 9 plates are DMSO-only in compound field at beginning and end of compound library-treated plates.
6. Cells incubated for 30-50 min. at ambient temperature protected from light with metal lid having gas-exchange holes.
7. Read cellular baseline GloSensor luminescence in presence of test library compounds on the ViewLux [Exposure = 10 s.; Gain = High; Speed = Slow; and Binning = 2X.]
8. hNppC peptide agonist solution prepared at 1 mM (in H2O) stock concentration. From this a working dilution was prepared at 6 nM in CO2 Independent media. […]
For the compound `Oc1ccc(-c2nc(-c3ccc(F)cc3)c(-c3ccncc3)[nH]2)cc1`, the “activity change, negative = inhibition” value was -2.25%.

As to `CC(=O)N1CCN(c2ccc(OC[C@H]3CO[C@](Cn4ccnc4)(c4ccc(Cl)cc4Cl)O3)cc2)CC1`, the “activity change, negative = inhibition” value was -3.44%.

`CN(C)CCCC1(c2ccc(F)cc2)OCc2cc(C#N)ccc21` (stereo not drawn): the “activity change, negative = inhibition” value is -5.33%.

In the case of `CCN(CC)C(=S)SSC(=S)N(CC)CC`, the Potency was 5.21 µM (active).

As to `O=c1ccc2ccc(O)c(O)c2o1`, the “activity change, negative = inhibition” value was 0.98%.

Consider `COc1cc2c(cc1OC)C1CC(=O)C(CC(C)C)CN1CC2` (stereo not drawn), for which the “activity change, negative = inhibition” value was -15.8%.

On to `CCOC(=O)C(C)Oc1cccc2c(=O)n(CC(=O)Nc3ccc4c(c3)OCCO4)ccc12` (stereo not drawn), for which the “activity change, negative = inhibition” value was 1.83%.

As to `CC(C)c1ccc2c(c1)c(SC(C)(C)C)c(CC(C)(C)C(=O)O)n2Cc1ccc(Cl)cc1`, the “activity change, negative = inhibition” value is -13.3%.

With `CC1(C)C(=O)N(CCN2CCC(C(=O)c3ccc(F)cc3)CC2)c2ccccc21`, the “activity change, negative = inhibition” value is -2.09%.

For `Nc1ccn([C@@H]2O[C@H](CO)[C@@H](O)C2O)c(=O)n1` (stereo partly drawn), the “activity change, negative = inhibition” value is 3.89%.

As for `O=c1cc(N2CCOCC2)oc2c(-c3ccccc3)cccc12`, the “activity change, negative = inhibition” value was 21.1%.

Turning to `C[C@H](Cc1ccc(O)c(O)c1)[C@@H](C)Cc1ccc(O)c(O)c1`, the “activity change, negative = inhibition” value was -5.68%.

Take `O=c1c(O)c(-c2cc(O)c(O)c(O)c2)oc2cc(O)cc(O)c12`: the “activity change, negative = inhibition” value is -2.63%.

For `C[C@@H](N)C1CCC(C(=O)Nc2ccncc2)CC1` (stereo partly drawn), the “activity change, negative = inhibition” value is 3.11%.

Consider `Nc1nc(OCc2ccccc2)c2[nH]cnc2n1`, for which the “activity change, negative = inhibition” value is -3.82%.

`Nc1nc(N)c(N=O)c(OCC2CCCCC2)n1`: the “activity change, negative = inhibition” value was 2.65%.

Regarding `O=C1NC(=O)C(c2ccccc2[N+](=O)[O-])=C1Nc1ccc(O)c(Cl)c1`, the “activity change, negative = inhibition” value is -1.84%.

In the case of `O=C(c1ccccc1)c1ccc2n1CCC2C(=O)O` (stereo not drawn), the “activity change, negative = inhibition” value is 1.41%.

With `O=c1c(O)c(-c2ccc(O)cc2O)oc2cc(O)cc(O)c12`, the “activity change, negative = inhibition” value was -1.32%.

For `O=C1c2ccccc2-c2n[nH]c3cccc1c23`, the “activity change, negative = inhibition” value is 9.45%.

With `NNc1nncc2ccccc12`, the “activity change, negative = inhibition” value is 3.39%.

In the case of `NC(=NCc1ccccc1)NC(=O)c1nc(Cl)c(N)nc1N`, the “activity change, negative = inhibition” value is 9.77%.

For the compound `OC(CN1CCN(c2cccc(Cl)c2)CC1)C(c1ccccc1)c1ccccc1` (stereo not drawn), the “activity change, negative = inhibition” value is -0.24%.

Take `COc1ccc2cc([C@H](C)C(=O)O)ccc2c1`: the “activity change, negative = inhibition” value was 2.39%.

Consider `NCCCCNCCCN`, for which the “activity change, negative = inhibition” value is -2.56%.

On to `O=C(O)c1cccnc1Nc1cccc(C(F)(F)F)c1`, for which the “activity change, negative = inhibition” value is 7.79%.

As for `CNC[C@H](O)c1ccc(O)c(O)c1`, the “activity change, negative = inhibition” value was 13.4%.

For the compound `O=C(CCc1ccc(O)cc1)c1c(O)cc(O)cc1O`, the “activity change, negative = inhibition” value was 2%.

In the case of `CC(=O)O[C@H]1C(=O)[C@@]2(C)C([C@H](OC(=O)c3ccccc3)[C@]3(O)C[C@H](OC(=O)[C@H](O)[C@@H](NC(=O)c4ccccc4)c4ccccc4)C(C)=C1C3(C)C)[C@]1(OC(C)=O)CO[C@@H]1C[C@@H]2O` (stereo partly drawn), the “activity change, negative = inhibition” value is -1.98%.

On to `CC1(C)NC(=O)N(c2ccc([N+](=O)[O-])c(C(F)(F)F)c2)C1=O`, for which the “activity change, negative = inhibition” value was -18.2%.

With `O=C1c2c(O)cc(O)cc2OC(c2ccc(O)c(O)c2)C1O` (stereo not drawn), the “activity change, negative = inhibition” value was 4.36%.

Turning to `COc1ccccc1N1CCN(CCN(C(=O)C2CCCCC2)c2ccccn2)CC1`, the “activity change, negative = inhibition” value was 1%.

`COc1cc2nc(N3CCN(C(=O)C4CCCO4)CC3)nc(N)c2cc1OC` (stereo not drawn): the “activity change, negative = inhibition” value is 10.4%.
